A short description of experiment [1]: NCI Yeast Anticancer Drug Screen. Data for the rad50 strain (AID 155).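 Also: 0% = growth of vehicle-only cultures of the same strain.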 The conditions noted are these: S. cerevisiae rad50 strain growth inhibition, active compounds read high. Put shortly:
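Cells are treated with compound, grown, and their growth is then scored against vehicle-only cultures of the same repair-deficient yeast strain.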

Experiment [2] can be described thus: NCI Yeast Anticancer Drug Screen. Data for the mec2-1 strain (AID 157). Conditions: S. cerevisiae mec2-1 strain, active compounds read high. Put shortly:
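mec2-1 yeast strain, carrying an alteration in DNA damage repair or cell cycle control, was exposed to compounds; growth inhibition was measured relative to vehicle-treated controls.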

Experiment [3] can be described thus: NCI Yeast Anticancer Drug Screen. Data for the cln2 rad14 strain (AID 165).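 Also: 0% = growth equal to vehicle treated cultures.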 Conditions: S. cerevisiae cln2 rad14 strain, active compounds read high. A digest of the protocol:
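Yeast carrying cln2 and rad14 alterations (cell cycle control and DNA damage repair) were exposed to compounds. Growth inhibition was measured against vehicle-treated controls.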

Experiment [4] is described as follows: NCI Yeast Anticancer Drug Screen. Data for the bub3 strain (AID 167). Conditions: S. cerevisiae bub3 mutant strain, active compounds read high. Put shortly: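 Part of a panel of yeast mutants defective in DNA damage repair or cell cycle regulation. Each strain is grown with compound, and inhibition is calculated relative to solvent-treated cultures.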
The nature of experiment [5]: NCI Yeast Anticancer Drug Screen. Data for the mlh1 rad18 strain (AID 175). Conditions: S. cerevisiae mlh1 rad18 strain growth inhibition, active compounds read high. Put shortly: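 Growth inhibition of the yeast strain was measured after compound exposure and expressed relative to vehicle-treated controls. The strain carries defined defects in DNA damage repair.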
The nature of experiment [6]: NCI Yeast Anticancer Drug Screen. Data for the sgs1 mgt1 strain (AID 161).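 Also: 0% = growth of cultures given vehicle only.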 The conditions noted are these: S. cerevisiae sgs1 mgt1 strain, active compounds read high. Put shortly: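 Percent growth inhibition was derived by comparing compound-exposed mutant yeast with vehicle-exposed cultures. The strain carries alterations in DNA damage repair.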
Where [7] appears, read: at 5.0 µM (retest, dose inferred, filed as 0.5).
Setting [8] is: at 50.0 µM (retest, dose inferred, filed as 5.0).

About 79,000 compounds went through this panel and 15% of them were active in at least one assay; those are over-represented in the sample as a whole. Values without a mark were called inactive. Calls of active or inactive are those of the source. Rule as the data show it: active = growth inhibition above about 70%; inactive = the rest.

Consider `CC1OC(C)C(O)C2=C1C(=O)c1ccccc1C2=O` (centres undefined), for which the growth inhibition in experiment [1] (setting [7]) was -4%; in experiment [1] (setting [8]) it was 95% (active); in experiment [1] (at 50.0 µM) it was 91.9% (active); in experiment [2] (setting [7]), -29%; in experiment [2] (setting [8]), 77% (active); in experiment [2] (at 50.0 µM) it was 86.3% (active). The growth inhibition in experiment [3] (setting [7]) was 2%; in experiment [3] (setting [8]), 55%; in experiment [3] (at 50.0 µM), 60.4%; in experiment [4] (setting [7]), 14%; in experiment [4] (setting [8]) it was 87% (active); in experiment [4] (at 50.0 µM) it was 83.5% (active). The growth inhibition in experiment [5] (setting [7]) is 23%; in experiment [5] (setting [8]), 96% (active); in experiment [5] (at 50.0 µM), 87.8% (active).
On to `C/C(=N\NS(=O)(=O)c1ccc(C)cc1)c1cc2ccccc2n1C`, for which the growth inhibition was -24% in experiment [2] (setting [7]); 65% in experiment [2] (setting [8]); 44.2% in experiment [2] (at 50.0 µM); -17% in experiment [6] (setting [7]); 82% (active) in experiment [6] (setting [8]); 63.2% in experiment [6] (at 50.0 µM). Moreover, the growth inhibition in experiment [3] (setting [7]) is -5%; in experiment [3] (setting [8]) it was 92% (active); in experiment [3] (at 50.0 µM) it was 78.5% (active); in experiment [4] (setting [7]), 31%; in experiment [4] (setting [8]) it was 93% (active); in experiment [4] (at 50.0 µM), 60.7%. The growth inhibition in experiment [5] (setting [7]) was 3%; in experiment [5] (setting [8]) it was 86% (active); in experiment [5] (at 50.0 µM) it was 65.2%.
Turning to `Cc1cc(C(=O)O)c(C)c2c1sc1ccccc12`, the growth inhibition in experiment [1] (setting [7]) is 6%; in experiment [1] (setting [8]), 87% (active); in experiment [1] (at 50.0 µM), 76.8% (active); in experiment [6] (setting [7]), 12%; in experiment [6] (setting [8]), 82% (active); in experiment [6] (at 50.0 µM), 62.8%. Also, the growth inhibition in experiment [3] (setting [7]) was -64%; in experiment [3] (setting [8]), 81% (active); in experiment [3] (at 50.0 µM), 42%; in experiment [4] (setting [7]) it was -11%; in experiment [4] (setting [8]), -14%; in experiment [4] (at 50.0 µM) it was 51.1%. Further, the growth inhibition was 0% in experiment [5] (setting [7]), 81% (active) in experiment [5] (setting [8]) and 81.2% (active) in experiment [5] (at 50.0 µM).
For the molecule `CN1CCN(C2=C(Cl)C3(OCCS3)C(F)(F)C2(F)F)CC1` (centres undefined), the growth inhibition is 26% in experiment [2] (setting [7]); 53% in experiment [2] (setting [8]); 34.2% in experiment [2] (at 50.0 µM); 15% in experiment [6] (setting [7]); 58% in experiment [6] (setting [8]); 53.7% in experiment [6] (at 50.0 µM). In addition, the growth inhibition in experiment [3] (setting [7]) is 1%; in experiment [3] (setting [8]) it was 29%; in experiment [3] (at 50.0 µM), 49.2%; in experiment [4] (setting [7]), 5%; in experiment [4] (setting [8]), 22%; in experiment [4] (at 50.0 µM) it was 39.9%. Further, the growth inhibition was 20% in experiment [5] (setting [7]), 68% in experiment [5] (setting [8]) and 48.1% in experiment [5] (at 50.0 µM).
As for `Cc1ccc(N2C(c3ccccc3)=CC(=C3C=CC(=O)C=C3)C=C2c2ccccc2)cc1`, the growth inhibition in experiment [2] (setting [7]) was 12%; in experiment [2] (setting [8]), 83% (active); in experiment [2] (at 50.0 µM) it was 98.5% (active); in experiment [3] (setting [7]), -5%; in experiment [3] (setting [8]) it was 71% (active); in experiment [3] (at 50.0 µM) it was 78.9% (active). The growth inhibition was 7% in experiment [4] (setting [7]); 80% (active) in experiment [4] (setting [8]); 92.5% (active) in experiment [4] (at 50.0 µM); 13% in experiment [5] (setting [7]); 89% (active) in experiment [5] (setting [8]); 96.8% (active) in experiment [5] (at 50.0 µM).
`CCCCNCc1c(O)ccc2ccccc12`: the growth inhibition in experiment [2] (setting [7]) is 3%; in experiment [2] (setting [8]) it was 99% (active); in experiment [2] (at 50.0 µM), 99.2% (active); in experiment [6] (setting [7]) it was 17%; in experiment [6] (setting [8]), 99% (active); in experiment [6] (at 50.0 µM), 99.1% (active). Moreover, the growth inhibition in experiment [3] (setting [7]) is 10%; in experiment [3] (setting [8]), 98% (active); in experiment [3] (at 50.0 µM), 95.8% (active); in experiment [5] (setting [7]), 36%; in experiment [5] (setting [8]), 99% (active); in experiment [5] (at 50.0 µM) it was 99.2% (active).
Take `CCOC(=O)c1c(N2CCCC2)nsc1Nc1ccc(F)cc1`: the growth inhibition in experiment [1] (setting [7]) is -3%; in experiment [1] (setting [8]), 90% (active); in experiment [1] (at 50.0 µM) it was 91.8% (active); in experiment [6] (setting [7]), 13%; in experiment [6] (setting [8]), 90% (active); in experiment [6] (at 50.0 µM) it was 92% (active). For the same molecule, the growth inhibition in experiment [3] (setting [7]) was 2%; in experiment [3] (setting [8]), 75% (active); in experiment [3] (at 50.0 µM), 45%; in experiment [4] (setting [7]) it was 1%; in experiment [4] (setting [8]), 92% (active); in experiment [4] (at 50.0 µM), 94.8% (active). Besides, the growth inhibition was -2% in experiment [5] (setting [7]), 88% (active) in experiment [5] (setting [8]) and 93.5% (active) in experiment [5] (at 50.0 µM).
On to `CC(c1ccccc1)n1c2ccccc2c2c(N)ncnc21` (centres undefined), for which the growth inhibition in experiment [1] (setting [7]) is 6%; in experiment [1] (setting [8]), 100% (active); in experiment [1] (at 50.0 µM), 78.4% (active); in experiment [6] (setting [7]), 23%; in experiment [6] (setting [8]), 100% (active); in experiment [6] (at 50.0 µM), 89.5% (active). Further, the growth inhibition in experiment [3] (setting [7]) was -4%; in experiment [3] (setting [8]) it was 100% (active); in experiment [3] (at 50.0 µM), 90.8% (active); in experiment [4] (setting [7]), 13%; in experiment [4] (setting [8]), 100% (active); in experiment [4] (at 50.0 µM), 90.3% (active). The growth inhibition in experiment [5] (setting [7]) is 32%; in experiment [5] (setting [8]), 99% (active); in experiment [5] (at 50.0 µM) it was 91.9% (active).
On to `CC/C(=C\c1cccc(OC)c1)c1ccncc1`, for which the growth inhibition was 12% in experiment [2] (setting [7]); 92% (active) in experiment [2] (setting [8]); 94.2% (active) in experiment [2] (at 50.0 µM); 40% in experiment [6] (setting [7]); 91% (active) in experiment [6] (setting [8]); 95.3% (active) in experiment [6] (at 50.0 µM). The growth inhibition in experiment [3] (setting [7]) was 14%; in experiment [3] (setting [8]), 81% (active); in experiment [3] (at 50.0 µM), 90.3% (active); in experiment [4] (setting [7]) it was 35%; in experiment [4] (setting [8]), 89% (active); in experiment [4] (at 50.0 µM) it was 94.8% (active). Also, the growth inhibition in experiment [5] (setting [7]) is 32%; in experiment [5] (setting [8]), 87% (active); in experiment [5] (at 50.0 µM), 93.9% (active).
`Nc1nc(Cl)cc(Nc2ccc(Cl)c(Cl)c2)n1`: the growth inhibition in experiment [2] (setting [7]) is -2%; in experiment [2] (setting [8]), 73% (active); in experiment [2] (at 50.0 µM), 70.3% (active); in experiment [6] (setting [7]), -4%; in experiment [6] (setting [8]) it was 77% (active); in experiment [6] (at 50.0 µM), 95.8% (active). Further, the growth inhibition is 16% in experiment [3] (setting [7]); 58% in experiment [3] (setting [8]); 51.7% in experiment [3] (at 50.0 µM); 3% in experiment [4] (setting [7]); 92% (active) in experiment [4] (setting [8]); 93.2% (active) in experiment [4] (at 50.0 µM). For the same molecule, the growth inhibition is -3% in experiment [5] (setting [7]), 79% (active) in experiment [5] (setting [8]) and 89.8% (active) in experiment [5] (at 50.0 µM).
`O=S(O)CCCCCSSc1ccc(Cl)cc1`: the growth inhibition is 3% in experiment [1] (setting [7]); 81% (active) in experiment [1] (setting [8]); 98% (active) in experiment [1] (at 50.0 µM); 9% in experiment [2] (setting [7]); 100% (active) in experiment [2] (setting [8]); 95.8% (active) in experiment [2] (at 50.0 µM). The growth inhibition is -2% in experiment [3] (setting [7]); 97% (active) in experiment [3] (setting [8]); 98.2% (active) in experiment [3] (at 50.0 µM); 25% in experiment [4] (setting [7]); 99% (active) in experiment [4] (setting [8]); 99% (active) in experiment [4] (at 50.0 µM). Also, the figures for the growth inhibition in experiment [5] (setting [7]), in experiment [5] (setting [8]) and in experiment [5] (at 50.0 µM) were 8%, 97% (active) and 98.2% (active), respectively.

These data come from PubChem BioAssay (NCI).
